Rows were chosen to be rich in hits. Some 3.4% of all compounds tested hit in one or more screens of this group.
PLK1 PBD block: PLK1 (human) polo-box domain binding inhibition; P53350; Plk1 PBD binding of FITC phosphopeptide, fluorescence polarization; Potency, µM, for the others: max response, negative = inhibition, actives largely listed as inhibitors; 360,000 tested, 2.8% active; further: series mostly up to about 57 µM; on the % scale 0 is the no-effect control and ±100 the full control effect; nearly all actives have a fitted effect of over 65% in size
Target sequence (P53350 whole entry, looked up, the tested form may be a part): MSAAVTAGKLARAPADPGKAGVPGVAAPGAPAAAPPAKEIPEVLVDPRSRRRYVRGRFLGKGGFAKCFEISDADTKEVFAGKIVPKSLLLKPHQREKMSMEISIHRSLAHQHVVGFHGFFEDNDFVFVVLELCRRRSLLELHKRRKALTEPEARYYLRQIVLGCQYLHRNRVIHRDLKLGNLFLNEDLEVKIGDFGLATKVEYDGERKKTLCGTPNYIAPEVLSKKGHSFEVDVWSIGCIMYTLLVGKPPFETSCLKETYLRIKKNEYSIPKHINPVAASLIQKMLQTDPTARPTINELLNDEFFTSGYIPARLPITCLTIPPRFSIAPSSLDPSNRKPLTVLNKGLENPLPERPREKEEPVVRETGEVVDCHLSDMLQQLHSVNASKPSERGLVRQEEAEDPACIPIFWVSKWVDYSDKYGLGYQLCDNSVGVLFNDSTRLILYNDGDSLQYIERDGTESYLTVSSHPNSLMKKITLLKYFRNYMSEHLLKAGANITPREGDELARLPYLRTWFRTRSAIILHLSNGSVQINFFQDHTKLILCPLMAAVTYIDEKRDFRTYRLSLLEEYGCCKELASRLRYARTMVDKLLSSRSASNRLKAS
Mito fusion act: inhibitors of mitochondrial division or activators of mitochondrial fusion; Potency, µM (highest dose often 46.1 µM), for inactives: top-dose growth rescue (activation), most hits filed as activators; S. cerevisiae fusion-defective mutant growth rescue, CellTiterGlo 48 h; 320,000 tested, 0.23% active; AID 485298; further: % of control where 0% means no effect; nearly all actives have a fitted effect of over 45% in size
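S. cerevisiae fusion-defective temperature-sensitive mutants (e.g. fzo1-1, mgm1-5) grown 48 h at 37C in YPEG (ethanol/glycerol non-fermentable) medium with 23 nl compound per well; growth rescue read as CellTiterGlo luminescence.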
PKM2 act: activators of human pyruvate kinase M2 | 260,000 tested, 0.34% active | Potency, µM (doses to about 57.5 µM), inactives show top-dose activation, actives largely listed as activators | purified PKM2, Kinase-Glo ATP luminescence, activation; response scale: 0% is enzyme alone, no compound | P14618; further: on the % scale 0 is the no-effect control and ±100 the full control effect; nearly all actives have a fitted effect of over 55% in size
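ATP formation by purified human PK-M2, quantified via coupled luciferase luminescence after 1 h at room temperature with 0.1 mM ADP and 0.5 mM PEP final.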
GLS inhibitor: glutaminase GLS (human) inhibition; O94925; GLS enzymatic activity, qHTS titration; Potency, µM (highest dose often 45.5 µM), for the others: at the top dose activity change, negative = inhibition, hits mostly inhibitors; 410,000 tested, 0.21% active; AID 624170; further: on the % scale 0 is the no-effect control and ±100 the full control effect
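Compounds were pin-transferred onto hKGA, after which L-glutamine (1 mM solution) and a detection mix of glutamate oxidase, HRP and Amplex Red were added. Initial and 30 min RT fluorescence reads were collected.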
KAT2A inh: GCN5L2 (KAT2A) acetyltransferase inhibition. GCN5L2 HAT assay, ThioGlo1 CoA-SH fluorescence. Potency, µM (series often up to 58.9 µM), for the others: at the top dose activity change, negative = inhibition, most hits filed as inhibitors. 390,000 tested, 0.21% active; further: on the % scale 0 is the no-effect control and ±100 the full control effect
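GCN5L2 (20 nM) in 50mM HEPES pH 7.5, 0.1mM EDTA, 0.01% Tween-20 preincubated 15 min with compounds at room temperature. Reaction started with H3(1-25) 75uM, acetyl-CoA 70uM, ThioGlo1 50uM; CoA-thiol fluorescence (Ex340/Em540) read at 0 and 20 min.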
VDR inhibitor: blocks the human vitamin D receptor. P11473. VDR-SRC2-3 peptide fluorescence polarization, 2 h. Potency, µM, for inactives: max response, negative = inhibition, most hits filed as inhibitors. 400,000 tested, 0.93% active; further: on the % scale 0 is the no-effect control and ±100 the full control effect
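VDR–SRC2-3 interaction, FP format. Cmpds 23 nl via pintool, brief spin, 2 h ambient incubation.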
Active calls of the source: *; ? = inconclusive; · = no result given; ! = a repeat was not active; [ ] = dose if it differs, or a comment. The call rests on the fitted dose curve; in most records, active means well fitted curve in the direction sought with a large enough effect; inconclusive means small, poorly fitted or top-dose-only effect, or another doubt; inactive means no such curve, though single readings can be large; an effect the other way counts as inactive or inconclusive. Potency means the concentration at half of the fitted maximal effect.

SMILES	PLK1 PBD block	Mito fusion act	PKM2 act	GLS inhibitor	KAT2A inh	VDR inhibitor
CCCC[C@@H]1Cc2[nH][nH]c(=O)c2[C@H](c2ccc(C(C)C)cc2)O1	9.5µM*	·	·	11%	·	·
COc1cc2c(cc1OC)CN(C(=O)CSc1ccccc1C)CC2	27µM*	·	·	-8%	-4%	-30%
C/C(N)=C(/C#N)C(=O)CSc1nc2scc(-c3ccccc3)c2c(=O)n1C	4%	28%	5%	6%	-4%	-22%
Cc1cccc(NC(=O)c2cc(S(=O)(=O)NCCc3ccccc3)ccc2F)c1C	·	·	·	-2%	-4%	10%
CO/N=C(/C(=O)N[C@@H]1C(=O)N2C(C(=O)O)=C(COC(N)=O)CS[C@H]12)c1ccco1	·	·	·	-28%	?	50µM*
S=C1NCCNC(=S)NCCOCCOCCN1	27µM*	25%	0%	1%	-8%	8%
O=c1c2ccccc2sc2ccccc12	-4%	·	·	-2%	·	6%
COc1ccc(CCn2c3c(c(=O)[nH]c2=S)CN(CC(C)C)CN3)cc1OC	·	·	·	·	·	0%
CCOC(=O)/C(C#N)=C\c1ccc(N2CCN(C/C=C/c3ccccc3)CC2)cc1	-24%	8%	0%	-7%	-3%	-2%
CN(C)CCN1CCN(C2CN(C3CCCC3)S(=O)(=O)C2)CC1 (stereo not drawn)	3%	·	·	10%	·	·
N#C/C(=C\c1ccc(O)c(O)c1)C(=O)Nc1ccccc1	5%	1%	·	69%	-8%	13µM*!
c1coc(-c2nc3cc4ccccc4cc3nc2-c2ccco2)c1	·	·	·	·	·	22µM*
CCCCNC(=O)CCn1c(=O)c2ccccc2n(CC(=O)NCCc2ccc(OC)c(OC)c2)c1=O	-2%	-5%	·	6%	-6%	8%
Cn1c(-c2ccc(Br)o2)nc2ccccc21	-10%	0%	-53%	7%	-1%	4%
CCOC(=O)c1c(-c2ccc(C)o2)csc1NC(=S)NC(=O)c1ccccc1Br	-16%	6%	3.2µM*	0%	-8%	-5%
CCCN1CCN(c2nnc(-n3cccc3C(=O)Nc3ccccc3C(F)(F)F)s2)CC1	·	·	·	3%	1%	-7%
COC(=O)c1cc(C#N)c(SCc2ccccc2)nc1C	2%	6%	-3%	4%	2%	-18%
Cc1nc(/C=C/c2ccccc2)[nH]c(=O)c1-c1ccccc1	-28%	-1%	1%	1%	-2%	-2%
O=C1c2ccccc2C(=O)N1c1cccc(O)c1	·	·	·	·	·	-1%
C=C[C@]1(C)C[C@@H](OC(=O)CO)[C@]2(C)C(C)CC[C@]3(CCC(=O)[C@H]32)[C@@H](C)[C@@H]1O (stereo partly drawn)	·	·	·	-5%	·	·
CCC(Oc1nc2ccccc2nc1-c1ccccc1NC(C)=O)C(=O)c1ccccc1 (stereo not drawn)	-3%	3%	0%	2%	-4%	14%
CC(C)CN(C(=O)COC(=O)Cc1c[nH]c2ccccc12)C1CCS(=O)(=O)C1 (stereo not drawn)	27µM*	-1%	-1%	16%	3%	7%
COCCCNC(=O)c1ccccc1C(F)(F)F	15µM*	3%	-6%	-7%	1%	?
COc1ccc(NC(=O)c2cc(C3CCCCN3C(=O)c3cccs3)on2)c(C)c1 (stereo not drawn)	-1%	·	·	-8%	·	·
O=C(Nc1ccc(Br)cc1Cl)NC1CC1	-5%	1%	-4%	-5%	-4%	-14%
SMILES	PLK1 PBD block	Mito fusion act	PKM2 act	GLS inhibitor	KAT2A inh	VDR inhibitor
CCOC1=C2[C@H](c3ccc(CC)cc3)N(S(=O)(=O)c3ccc(C)cc3)C[C@H]2C(C#N)(C#N)C(C#N)(C#N)C1	17µM*	·	·	?	·	·
CC1(C)CC(=O)C=C(c2ccc(-c3ccccc3)cc2)C1	2%	20%	·	1%	2%	-11%
Cc1cc2nc(-c3ccc(OCc4ccccc4)cc3)cc(C(F)(F)F)n2n1	·	·	·	-18%	-2%	1%
O=C(NCc1ccccc1)C1CCCC1	·	0%	-6%	·	2%	·
Cc1ccccc1NC(=O)CN1C(=O)C2C3CC(C(Br)C3Br)C2C1=O (stereo not drawn)	4.7µM*	-1%	6%	3%	-7%	79µM*
Cc1ccc(S(=O)(=O)Nc2cccc(Oc3cnccn3)c2)cc1	27µM*	-1%	4%	-4%	-7%	-24%
COc1cc2ccccc2cc1C(=O)NC(=S)Nc1cccc(C(=O)O)c1	?	0%	-3%	11%	-2%	-13%
COc1ccnc(Oc2ccccc2)c1C(=O)N/C=N/OCc1ccc(F)cc1Cl	-2%	-8%	-8%	4%	1%	13%
O=C1C(Br)=C(c2ccccc2)C(c2ccccc2)=C1c1ccccc1	2.7µM*	·	·	17%	·	?
C=CCNc1sc(C(=O)c2ccccc2)c(N)c1-c1nc2ccccc2s1	17µM*	4%	17%	3%	-7%	-14%
NC(=O)SCC(=O)Nc1ccccc1C(=O)O	-13%	8%	-1%	14%	15%	79µM*
CCN(CC)C(=O)CSc1nc2sc3c(c2c(=O)n1CCCOC)CCC3	24µM*	0%	3%	?	-6%	?
CC(=O)c1c(C)n(C)c2ccc(OC(=O)c3ccco3)cc12	-8%	-10%	9%	4%	-5%	-3%
CCOC(=O)c1c(-c2ccc(-c3ccccc3)cc2)csc1NC(=O)CCN1CCOCC1	-2%	10µM*	7%	7%	-10%	-12%
CN(CC(=O)Nc1ccc(F)cc1)C(=O)COC(=O)c1ccccc1	2%	-2%	·	-1%	-2%	-8%
O=C(O)C1CC(=O)N(c2ccc3c(c2)OCCO3)C1 (stereo not drawn)	3µM*	-1%	-6%	-26%	2%	-22%
COCCNC(=O)c1sc2ncn(CC(=O)N3CCCCC3)c(=O)c2c1C	3.4µM*	3%	-5%	?	-2%	-23%
COC(=O)CN1C(=S)N(c2ccc(OC)cc2)C(=O)/C1=C/c1ccc(N2CCOCC2)cc1	-23%	-5%	0%	6%	-9%	-11%
Cc1cc(C)c(NC(=S)NCCCSC2CCCCC2)c(C)c1	24µM*	-2%	-8%	-8%	-13%	-2%
CC(=O)NC(Cc1ccc(C)cc1)C(=O)NC1CCN(S(=O)(=O)c2ccccc2)CC1 (stereo not drawn)	1%	-3%	·	-12%	1%	6%
C=Cc1ccc(CN2CCCN(Cc3ccc(Cl)cc3)S2(=O)=O)cc1	15µM*	0%	·	-13%	0%	?
O=C(c1ccccc1)N1CCn2c1nc1ccccc12	27µM*	1%	1%	-9%	-1%	?

Screening results as filed in PubChem.
